These results are taken from PubChem BioAssay.

Chain of Torsin-1A-interacting protein 2 (Homo sapiens) (Q8NFQ8 whole entry, looked up): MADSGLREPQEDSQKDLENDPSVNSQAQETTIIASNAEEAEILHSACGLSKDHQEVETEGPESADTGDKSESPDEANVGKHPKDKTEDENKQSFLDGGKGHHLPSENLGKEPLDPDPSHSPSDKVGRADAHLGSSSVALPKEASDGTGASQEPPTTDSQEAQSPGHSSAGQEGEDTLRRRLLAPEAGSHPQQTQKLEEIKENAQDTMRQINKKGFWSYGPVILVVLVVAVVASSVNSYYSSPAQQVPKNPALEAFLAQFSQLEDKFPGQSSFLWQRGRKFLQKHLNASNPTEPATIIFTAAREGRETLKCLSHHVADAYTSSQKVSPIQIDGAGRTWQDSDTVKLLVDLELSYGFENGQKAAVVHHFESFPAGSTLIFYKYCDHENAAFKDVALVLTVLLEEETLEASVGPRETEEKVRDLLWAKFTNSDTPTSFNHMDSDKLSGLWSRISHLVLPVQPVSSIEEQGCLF

This test addresses Torsin-1A-interacting protein 2 (Homo sapiens) (UniProt Q8NFQ8). Briefly: LULL1 binders on small-molecule microarray, primary screen, cell lysate, human LULL1 lysate, 635/667 nm fluorescence (AID 1092).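 Note: probe is lysate of COS7 cells overexpressing human LULL1; score merges per-feature 667 nm fluorescence with signal-to-noise.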 To be noted: hLULL1 lysate binding, 635 nm fluorescence, higher = more signal.
Turning to `CCc1oc(CC[C@@H](CO)NC(=O)NCCn2cc(C3(O)CCCCC3)nn2)c(C(=O)OC)c1C(=O)OC`, the composite z-score turned out to be 0.775.
Turning to `O=C1C2C=CC(C(O)c3c(F)cccc3Cl)N(Nc3ccccc3)C2C(=O)N1c1ccccc1` (stereo unspecified), the composite z-score was determined as 3.43.
`COc1ccc(C(=O)Nc2ccc(CN3C(=O)[C@@]4(O[C@@H](CCO)[C@H]([Si](C)(C)c5ccc(OC)cc5)[C@H]4C)c4ccccc43)cc2)cc1` returned a composite z-score of 1.4.
The figure for `CC(C)c1ccc(NN2C(C(O)c3cc(C(F)(F)F)cc(C(F)(F)F)c3)C=CC3C(=O)N(c4ccccc4)C(=O)C32)cc1` (stereo unspecified) is 3.22; for `CC(=O)NCCCC[C@@H]1NC(=O)[C@@H]2C[C@H](C(=O)NCCCCCCNC(=O)CS)[C@H](c3cccc(OCCO)c3)N2C1=O` it is 2.03; for `O=C1c2ccccc2[C@@]2(Cc3ccccc3N(CCN3CCOCC3)C2=O)[C@H](c2ccc(CO)cc2)N1Cc1ccccc1` it is 1.4.
`CCCCCN1CC=CC23O[C@@H]4/C=C\CCCOC(=O)C4[C@H]2C(=O)N(C(CO)C(C)C)[C@@H]3C1=O` (stereo partly specified) registered a composite z-score of 0.868.
The figure for `CN1C(=O)[C@]2(Cc3ccccc3)N=C(c3ccc(OCCCO)cc3)O[C@@H]2c2ccccc21` is 3.14; for `COc1ccc(CCNC(=O)[C@@H]2c3ccccc3C(=O)N(C3Cc4ccccc4C3)[C@H]2c2ccc(CO)cc2)cc1` it is 1.75.
On to `COc1cc2c(cc1OC)CN(C(=O)[C@H]1[C@@H]3C(=O)O[C@@H](c4ccccc4)[C@@H](c4ccccc4)N3[C@@H](c3ccc(O)cc3)[C@]13C(=O)Nc1ccc(C#CC4=CCCCC4)cc13)CC2`, for which the composite z-score amounted to 2.83.
`CCCC=C(CCC)[C@@H](NS(=O)(=O)c1cccs1)c1ccc(C(=O)OC)cc1` displayed a composite z-score of 3.43.
